The text below walks through data of PubChem BioAssay (NCATS).

Results filed as inconclusive are left out. A number with no mark means an inactive call. The source made the active and inactive calls. The call rests on the fitted dose curve; in most records, active means well fitted inhibition curve with a large enough effect; inconclusive means small, poorly fitted or top-dose-only effect; inactive means flat fitted curve, though single readings scatter.

What all share (assay): Cytotoxic Profiling of Annotated Libraries Using Quantitative High-Throughput Screening (AID 1296008); further: nearly all actives have a fitted effect of over 60% in size
What all share (conditions): Five cell lines viability, CellTiter-Glo ATP luminescence, 48-72 h; max response: active compounds read low

For one assay, the system named is CRL-7250. The method, boiled down: (§1)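 Cytotoxicity was measured as CellTiter-Glo ATP luminescence, read after 10 min at room temperature. Compound treatment of the cells lasted 48 or 72 hr at 37 degrees Celsius in a qHTS format.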
The next assay has as its system HEK293. The method, boiled down:
as §1

The subject of another assay is HaCat. The method, boiled down: as §1
Another assay relates to KB-3-1. The method, boiled down:
as §1

A further assay concerns NIH3T3. The method, boiled down: as §1
On the % scale 0 is the no-effect control and ±100 the full control effect; potency means the concentration at half of the fitted maximal effect.

For `O=C(NCC(O)CO)c1ccncc1Nc1ccc(I)cc1F` (stereo not given), the Potency in the assay with CRL-7250 is 6.51 µM (active); in the assay on HaCat, 18.4 µM (active); in the assay on NIH3T3, 7.31 µM (active). Also, the max response in the assay on HEK293 was -15.9%. Also, the call in the assay with KB-3-1 was inactive.
Turning to `C[C@@H]1CN(Cc2ncccn2)C[C@H]1c1nc2c(cnn2C2CCOCC2)c(=O)[nH]1`, the max response with CRL-7250 is 1.7%; with HEK293, -4.3%; in the assay with HaCat it was 0.321%; with KB-3-1, -1.41%; with NIH3T3 it was -4.05%.
In the case of `CC1(C)CCC2(C(=O)OC3OC(CO)C(O)C(O)C3O)CCC3(C)C(=CCC4C5(C)CCC(OC6OC(C(=O)O)C(OC7OC(CO)C(O)C(O)C7O)C(OC7OC(CO)C(O)C(O)C7O)C6O)C(C)(C)C5CCC43C)C2C1` (stereo not given), the max response was 3.03% in the assay with CRL-7250; 4.12% in the assay on HEK293; 0.399% with HaCat; 6.58% with KB-3-1; -0.359% with NIH3T3.
For `CC1=C(CCC(C)CC(=O)O)[C@@]2(C)CCCC(C)(C)C2CC1=O` (stereo not given in full), in that order: 3.13%, 0.185%, -7.07%, -1.22% and -3.99%.
Regarding `COc1cccc2cc3c(c(O[C@@H]4O[C@H](CO[C@@H]5O[C@H](CO)[C@@H](O)[C@H](O)[C@H]5O)[C@@H](O)[C@H](O)[C@H]4O)c12)C(C)OC3=O` (stereo not given in full), the max response with CRL-7250 is -0.694%; with HEK293 it was 2.15%; in the assay on HaCat it was -3.49%; in the assay with KB-3-1, 9.17%; with NIH3T3, 0.0764%.
The like results for `C/C=C/C=C/C(O)=C1\C(O)=C(C)C(=O)[C@@]2(C)OC(=O)[C@@](C)(NC(=O)/C=C/C(=O)O)[C@@H]12` were, in that order, -29.7%, -6.48%, -17.6%, -1.41% and -1.65%.
The like results for `C=C(C(=O)O)C1CC(O)C2(C)CCCC(=C)C2C1` (stereo not given) were, in that order, -4.23%, 0.173%, -8.7%, -0.72% and 2.65%.
Turning to `C=C[C@]1(C)C[C@H](O)[C@@H]2[C@H](OC(=O)[C@@H]2C)C1/C(C)=C/O[C@@H]1O[C@H](CO)[C@@H](O)[C@H](O)[C@H]1O` (stereo not given in full), the max response in the assay with CRL-7250 was -0.594%; in the assay on HEK293 it was -0.606%; with HaCat it was -9.44%; in the assay with KB-3-1 it was 0.273%; in the assay with NIH3T3, -22.7%.
On to `COc1ccc(/C=C/C(=O)O[C@@H]2[C@@H](O)[C@@H](O)[C@H](O[C@@H]3C=C(CO)[C@H]4[C@H](O[C@@H]5O[C@H](CO)[C@@H](O)[C@H](O)[C@H]5O)OC=C[C@H]43)O[C@H]2C)cc1O`, for which the max response in the assay with CRL-7250 was 0.875%; in the assay with HEK293, -69.5%; with HaCat it was -15%; in the assay with KB-3-1, -14.4%; in the assay with NIH3T3, -43%.
Consider `C/C1=C\CCC(C)CCO[C@@H]2O[C@H](CO[C@@H]3OC[C@H](O)[C@H](O)[C@H]3OC1=O)[C@@H](O)[C@H](O)[C@H]2O` (stereo not given in full), for which the max response with CRL-7250 is -2.22%; with HEK293 it was 2.77%; with HaCat, -12.1%; in the assay with NIH3T3, -2.67%. Further, the compound was classed as inactive in the assay on KB-3-1.
For the compound `C/C=C1\[C@H](OC2OC(COC3OC(CO)C(O)C(O)C3O)C(O)C(O)C2O)OC=C(C(=O)OC)[C@H]1CC(=O)OCCc1ccc(O)cc1` (stereo not given in full), the max response is -3.04% in the assay on CRL-7250; -70.9% in the assay with HEK293; -0.414% in the assay with HaCat; 2.72% in the assay with KB-3-1; -38.2% in the assay on NIH3T3.
Take `Cc1cc(C)cc(C(=O)NOCCCCCC(=O)NO)c1`: the Potency is 8.2 µM (active) in the assay with CRL-7250; 1.64 µM (active) in the assay on HEK293; 1.84 µM (active) in the assay on HaCat; 2.06 µM (active) with KB-3-1; 5.8 µM (active) in the assay on NIH3T3.
On to `C[C@@H]1CC[C@]2(C(=O)OC3OC(CO)C(O)C(O)C3O)CC[C@]3(C)C(=CCC4[C@@]5(C)CC[C@H](O)[C@](C)(C(=O)O)C5CC[C@]43C)C2[C@]1(C)O` (stereo not given in full), for which, in the assay with CRL-7250, the outcome was inactive. In addition, the max response with HEK293 was -6.18%; in the assay with HaCat it was -8.63%; in the assay on KB-3-1, 4.37%; with NIH3T3, -0.137%.
Take `CC(=O)c1ccc2c(c1)C(O)C(C(C)(C)O)O2` (stereo not given): the max response is -0.999% in the assay with CRL-7250, -3.07% in the assay on HEK293, 1.04% in the assay on HaCat and -18% in the assay with NIH3T3. In addition, in the assay on KB-3-1, the call was inactive.
`CC(C)CNCc1ccc(-c2ccccc2S(=O)(=O)N2CCCC2)cc1`: the max response in the assay with CRL-7250 was 1.47%; in the assay with HEK293, -19.2%; in the assay with HaCat, -12.3%; in the assay with KB-3-1, -1.28%; in the assay on NIH3T3 it was -1.63%.
For `CC(C)=CCC[C@](C)(O[C@@H]1O[C@H](CO)[C@@H](O)[C@H](O)[C@H]1O)[C@H]1CC[C@]2(C)[C@@H]1[C@H](O)CC1[C@@]3(C)CC[C@H](O)C(C)(C)C3[C@@H](O[C@@H]3O[C@H](CO)[C@@H](O)[C@H](O)[C@H]3O)C[C@]12C` (stereo not given in full), in that order: -0.753%, -3.92%, 4.06%, 9.79% and -17.5%.
Regarding `C/C1=C\CC[C@H](C)CCO[C@@H]2O[C@H](CO[C@@H]3OC[C@](O)(COC1=O)[C@H]3O)[C@@H](O)[C@H](O)[C@H]2O`, the compound was called inactive in the assay with CRL-7250 and with KB-3-1. The figures for the max response in the assay with HEK293, in the assay with HaCat and with NIH3T3 were -0.349%, -11.3% and -5.92%, respectively.
